High-throughput results from PubChem BioAssay.
MEKK2wt PB1 HTS – raises or lowers MEK5 binding to wildtype human MEKK2 PB1 domain. Q9Y2U5. bead flow cytometry, Alexa488-MEK5 binding to MEKK2 WT; actives lie on both sides. binding response (% of control), % at 10 µM. 1.1% of 290,000 active. AID 1531; in the data active means binding response below about 67% or above about 130%
MEKK2 mut-MEK5 – signal of MEK5 binding to mutant human MEKK2 PB1 domain; bead flow cytometry, Alexa488-MEK5 binding to MEKK2 mutant; percent response, % at 10 µM; 0.35% of 290,000 active; in the data active means percent response above about 24%, passing the limit was not always enough
FID counter – counter-screen for HCV NS3 helicase inhibitors: DNA intercalator displacement; DNA fluorescent intercalator displacement, fluorescence; inhibition, % at 7.9 µM; 0.17% of 290,000 active; AID 1845; in the data active means inhibition above about 37%;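 further: 0% = vehicle and 100% = reference compound; higher means more ethidium bromide displaced from hairpin DNA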
dFosB act – mouse delta FosB homodimer activation; 0.99% of 340,000 active; AID 493131; activation, % at 25 µM; purified delta FosB, TAMRA-CDK5 oligo fluorescence polarization; percent of positive-control signal above neutral wells;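 active means mean activation above about 17%, with every replicate also reaching it, limit read from the data, passing the limit was not always enough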
Target sequence (P13346 whole entry, looked up): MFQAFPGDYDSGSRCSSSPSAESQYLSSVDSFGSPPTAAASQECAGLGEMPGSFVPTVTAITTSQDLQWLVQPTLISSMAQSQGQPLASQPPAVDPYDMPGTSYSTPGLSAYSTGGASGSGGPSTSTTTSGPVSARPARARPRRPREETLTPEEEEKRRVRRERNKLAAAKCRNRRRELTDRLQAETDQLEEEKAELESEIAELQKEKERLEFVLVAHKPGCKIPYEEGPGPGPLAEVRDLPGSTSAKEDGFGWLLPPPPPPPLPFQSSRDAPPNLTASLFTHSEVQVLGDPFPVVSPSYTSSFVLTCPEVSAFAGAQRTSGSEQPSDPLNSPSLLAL
MEKK3 PB1 HTS – raises or lowers MEK5 binding to the human MEKK3 PB1 domain. Q99759. bead-based flow cytometry, Alexa488-MEK5 binding to MEKK3; actives lie on both sides; 0 = blocked by unlabeled MEK5, 100 = vehicle. binding response (% of control), % at 10 µM. 1.4% of 290,000 active;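 active means binding response more than 3 SD above or below the average of its plate-row segment, actives on both sides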;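 further: Alexa488 bead fluorescence after subtracting the streptavidin-only scavenger bead signal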
MEKK2wt confirm – raises or lowers MEK5 binding to wildtype human MEKK2, retest. bead flow cytometry, Alexa488-MEK5 binding to MEKK2 WT; actives lie on both sides. binding response (% of control), % at 10 µM. 2.4% of 5,900 active. shares compounds with MEKK3 PB1 HTS; in the data active means binding response below about 16% or above about 210%; inactive means in between
MEKK2mut-MEK5 – signal of MEK5 binding to mutant human MEKK2, retest. shares compounds with MEKK3 PB1 HTS. bead flow cytometry, Alexa488-MEK5 binding to MEKK2 mutant. percent response, % at 10 µM. 2% of 5,900 active. AID 1893; in the data active means percent response mostly above about 71%, no sharp cut-off; inactive means mostly below about 38%;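 further: higher means compound restores mutant binding toward wildtype level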
MEKK3 confirm – MEKK3-MEK5 PB1 inhibition, single concentration confirmation | 1.8% of 5,900 active | binding response (% of control), % at 10 µM | bead flow cytometry, Alexa488-MEK5 binding to MEKK3; active compounds read low | AID 1894 | shares compounds with MEKK3 PB1 HTS;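 active means binding response below 72% of control, or above a set upper limit, though filed actives all read lower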;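 further: 100% = DMSO only wells and 0% = binding blocked by excess unlabeled MEK5; lower values mean stronger disruption of MEK5 binding to MEKK3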
An asterisk follows results filed as active; ? = inconclusive; / = no result shown; [ ] = dose if it differs, or a comment. In the library only some 2.9% were active in any assay of this set; here they are far more common.

SMILES | MEKK2wt PB1 HTS | MEKK2 mut-MEK5 | FID counter | dFosB act | MEKK3 PB1 HTS | MEKK2wt confirm | MEKK2mut-MEK5 | MEKK3 confirm
O=C(CN(Cc1ccc(F)cc1)C(=O)c1ccco1)NCc1ccc(F)cc1 | 0.0*[inhibitor] | -21 | -8 | -1 | 0.0*[inhibitor] | 104 | 10 | 109
COc1ccc(CCNC(=O)C(=O)c2c(C)[nH]c3ccccc23)cc1 | 101 | 1 | -16 | -3 | 102 | / | / | /
COC(=O)c1ccc2c(c1)C(C)(C)C(/C=C/c1ccccc1O)=[N+]2C | -1.0*[inhibitor] | -8 | -28 | 111* | 68 | 89 | -3 | 87
Cc1cccn2c(=O)c(/C=C(\C#N)C(=O)NC3CCS(=O)(=O)C3)c(N3CCC(C)CC3)nc12 (configuration not stated) | 104 | -1 | 1 | -7 | 131* | 102 | -1 | 105
CC1CC2=C(C(=O)O1)C(c1ccc(Cl)cc1)Nc1ccccc1N2 (configuration not stated) | 91 | -1 | -12 | -9 | 71*[inhibitor] | 104 | 8 | 104
CCCC(=O)Nc1ccccc1-c1nnn(CC(=O)Nc2ccc(OC)cc2)n1 | 99 | 2 | -3 | 10 | 100 | / | / | /
O=C(NNC(=S)Nc1ccc(F)c(Cl)c1)c1ccccc1Br | 95 | -3 | -5 | -12 | 101 | / | / | /
O=CN1CCN(c2c([N+](=O)[O-])c(=O)oc3ccccc23)CC1 | 107 | 6 | -3 | 6 | 106 | / | / | /
CCCCSc1nnc2[nH]c(=O)cc(N)n12 | 106 | 5 | 2 | -6 | 104 | / | / | /
CC(C)[C@H](NC(=O)c1ccc(Br)cc1)C(=O)NC1CCCCC1 | / | / | / | 4 | / | / | / | /
CC1CCCN(Cc2c(O)ccc3c(=O)c(-c4nc5ccccc5s4)c(N)oc23)C1 (configuration not stated) | 161* | 25 | 27 | ? | 111 | 155 | 30 | 104
CCc1ccc(C2=Nn3c(nnc3-c3cccs3)SC2)cc1 | 119 | 5 | -8 | -39 | 126* | 95 | -2 | 100
NCCNC(=O)c1c(NC(=O)c2ccccc2)sc2c1CCCC2 | 149* | 30* | 18 | 16 | 110 | 137 | 12 | 105
COc1ccc(NC(=O)NCCCN2CCN(c3cc(C)ccc3C)CC2)cc1 | 135* | 25* | 20 | -4 | 115 | 138 | 25 | 101
Cc1cc2ccccc2n1CCNC(=O)C(C)Oc1ccccc1 (configuration not stated) | 64*[inhibitor] | -10 | -14 | -17 | 80*[inhibitor] | 49 | -16 | 82
COc1ccccc1C1C(C(C)=O)=C(O)C(=O)N1CCc1ccccc1 (configuration not stated) | 10*[inhibitor] | -17 | -21 | -3 | 42*[inhibitor] | 110 | 5 | 106
Cc1cc(C)c2cc(C#N)c(N3CCCN(C(=S)NCCCN(C)C)CC3)nc2c1 | 120 | 32* | 26 | 11 | 99 | 119 | 3 | 99
COc1ccc(S(=O)(=O)N2CCC(n3cnc4cc(C(F)(F)F)ccc43)CC2)cc1 | 107 | 4 | -19 | -4 | 126* | 105 | 1 | 103
C(=N\Nc1nc2ccccc2[nH]1)/c1ccccc1 | 102 | -9 | 19 | -1 | 103 | / | / | /
Clc1ccc(CN2CCC(Cc3ccccc3)CC2)cc1 | 199* | 59* | 10 | 1 | 103 | 117 | 9 | 107
CC(=O)c1c(C)oc2ccc(NS(=O)(=O)c3ccc(C)cc3)cc12 | 100 | -4 | -15 | -1 | 98 | / | / | /
Cn1c(NNC(=O)C2CCCCC2)cc(=O)n(C)c1=O | 94 | -10 | -4 | 5 | 97 | / | / | /
CCOC(=O)C1C(=O)OC(C)(C)C1C(C)C(=O)c1ccc(C)cc1C (configuration not stated) | -2.0*[inhibitor] | -26 | -12 | -10 | 1.0*[inhibitor] | 96 | 15 | 102
Cc1ccc(OCC(O)Cn2c(=N)n(CCN3CCCCC3)c3ccccc32)cc1 (configuration not stated) | 145* | 4 | 32 | 5 | 105 | 130 | 10 | 102
